Laboratory results taken from PubChem BioAssay (EPA / NIEHS).
Where “and” joins values, the source holds several entries; their conditions need not be identical. Equal entries are not always repeated. Records with an inconclusive call do not appear. Calls of active or inactive are those of the source. How the source made its calls: active means hit-call score of the fitted dose curve at least 0.9, where 1 is the maximum; inconclusive means response in the unintended direction; inactive means score below 0.9.

How the values were obtained:
[1] = biological target: Cellular tumor antigen p53 (Homo sapiens) (UniProt P04637); assay: TOX21_p53_BLA_p2_ratio: Tox21 HCT-116 p53 Agonism Beta-lactamase Assay, Ratio, Phase 2 (AID 2283592)
Chain of Cellular tumor antigen p53 (Homo sapiens) (P04637 whole entry, looked up): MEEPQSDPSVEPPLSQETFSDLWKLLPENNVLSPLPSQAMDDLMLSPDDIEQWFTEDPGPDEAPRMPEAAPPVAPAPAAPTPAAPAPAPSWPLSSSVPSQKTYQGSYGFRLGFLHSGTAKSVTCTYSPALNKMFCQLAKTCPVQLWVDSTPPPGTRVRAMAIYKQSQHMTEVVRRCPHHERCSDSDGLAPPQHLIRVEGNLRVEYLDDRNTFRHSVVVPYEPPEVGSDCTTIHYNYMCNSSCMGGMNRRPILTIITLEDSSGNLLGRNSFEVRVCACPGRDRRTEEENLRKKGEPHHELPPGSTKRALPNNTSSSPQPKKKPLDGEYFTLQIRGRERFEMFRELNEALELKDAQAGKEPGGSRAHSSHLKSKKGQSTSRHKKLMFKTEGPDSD
Summary of the method: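 First, HCT116 reporter cells settle for 5 h at 37C. Next, DMSO compound solutions are pinned in (217-fold dilution) and left 16 h. Finally, CCF4-AM substrate is loaded 2 h at room temperature and the 460/530 nm ratio read.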

[2] = TOX21_p53_BLA_p3_viability: Viability Assessment in the Tox21 HCT-116 p53 Agonism Beta-lactamase Assay, Phase 3 (AID 2283593);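 further: cells exposed to compound for 16 h before reading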
Summary of the method: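 Cellular ATP was quantified by CellTiter-Glo luminescence, read after 30 min at room temperature. Beforehand, HCT116 cells (4000/well) received compound 5 h post-seeding, 217-fold diluted from DMSO, then incubated 16 h at 37C.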

[3] = biological target: Cellular tumor antigen p53 (Homo sapiens) (UniProt P04637); assay: TOX21_p53_BLA_p3_ratio: Tox21 HCT-116 p53 Agonism Beta-lactamase Assay, Ratio, Phase 3 (AID 2283596)
Summary of the method: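 Cells were seeded at 4000/well, rested 5 h at 37C, then dosed with DMSO compound solutions (217-fold dilution) for 16 h. CCF4-AM substrate was loaded for 2 h at room temperature, and the 460/530 nm emission ratio was fitted for gain of signal versus DMSO.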

[4] = TOX21_p53_BLA_p4_viability: Viability Assessment in the Tox21 HCT-116 p53 Agonism Beta-lactamase Assay, Phase 4 (AID 2283597);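 further: hits lower the luminescence signal meaning cytotoxicity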
Summary of the method: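 4000 HCT116 cells per well; 5 h attachment; compounds from DMSO, 217-fold dilution; 16 h at 37C. Then CCF4-AM, 2 h RT, followed by CellTiter-Glo, 30 min RT, luminescence. Decrease = cytotoxicity.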

[5] = biological target: Cellular tumor antigen p53 (Homo sapiens) (UniProt P04637); assay: TOX21_p53_BLA_p5_ratio: Tox21 HCT-116 p53 Agonism Beta-lactamase Assay, Ratio, Phase 5 (AID 2283599)
Summary of the method: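 Beta-lactamase reporter ratio (blue 460 nm over green 530 nm, 405 nm excitation) after 2 h CCF4-AM loading, in HCT-116 cells exposed 16 h at 37 C to compounds pinned at 217-fold dilution. Increases relative to DMSO baseline scored.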

[6] = TOX21_p53_BLA_p5_viability: Viability Assessment in the Tox21 HCT-116 p53 Agonism Beta-lactamase Assay, Phase 5 (AID 2283600)
Summary of the method: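 Decreased CellTiter-Glo luminescence denotes lost viability. Exposure: 16 h at 37C, 5% CO2, with compounds from DMSO stocks diluted 217-fold in wells of 4000 cells.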

[7] = biological target: Cellular tumor antigen p53 (Homo sapiens) (UniProt P04637); assay: TOX21_p53_BLA_p4_ratio: Tox21 HCT-116 p53 Agonism Beta-lactamase Assay, Ratio, Phase 4 (AID 2283601)
Summary of the method: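 Signal is the blue/green (460nm/530nm) ratio of cleaved versus uncleaved CCF4-AM substrate, read after 2 h substrate loading. Cells were HCT116 carrying the p53-responsive beta-lactamase reporter, dosed 16 h at 37C, 5% CO2; CellTiter-Glo measured in parallel.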

[8] = biological target: Thyroid hormone receptor alpha (Rattus norvegicus) + Thyroid hormone receptor beta (Rattus norvegicus) (UniProt P18113+P63059); assay: TOX21_TR_LUC_GH3_Antagonist_Followup: Tox21 GH3 Thyroid Hormone Receptor Antagonism Luciferase Follow-Up Assay (AID 2283942)
Summary of the method: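 Loss of T3-driven (1.0 nM final) reporter activity in GH3 cells was read by ONE-Glo luminescence after 24 h incubation at 37C; 15-point compound series spanned 92 uM to 5nM final, 1,500 cells/well.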

THRA (gene 7067) = THRA (gene 7067) (UniProt P10827); assay: TOX21_TRA_COA_Antagonist_Followup_ratio: Tox21 Thyroid Hormone Receptor alpha Antagonism through Coactivator Recruitment Follow-Up Assay, Ratio (AID 2283953)
Chain of THRA (gene 7067) (P10827 whole entry, looked up, the tested form may be a part): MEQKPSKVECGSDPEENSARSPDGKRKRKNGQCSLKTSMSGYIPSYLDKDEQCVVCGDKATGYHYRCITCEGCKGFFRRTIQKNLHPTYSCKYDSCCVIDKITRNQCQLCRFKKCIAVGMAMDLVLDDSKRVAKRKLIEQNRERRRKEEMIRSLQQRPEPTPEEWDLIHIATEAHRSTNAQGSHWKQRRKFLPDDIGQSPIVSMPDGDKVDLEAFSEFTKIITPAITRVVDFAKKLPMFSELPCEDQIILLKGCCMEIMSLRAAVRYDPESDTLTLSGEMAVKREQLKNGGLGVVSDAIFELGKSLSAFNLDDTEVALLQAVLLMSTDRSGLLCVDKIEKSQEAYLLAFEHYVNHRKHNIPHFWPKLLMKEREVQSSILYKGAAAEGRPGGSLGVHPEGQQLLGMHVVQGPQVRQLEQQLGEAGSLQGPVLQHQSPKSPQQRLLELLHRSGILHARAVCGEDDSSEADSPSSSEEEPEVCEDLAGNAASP
Summary of the method: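 GST-TRα LBD 2.5 nM, BSA 0.10%, + cpd; then FITC-SRC-2 peptide 200 nM + Tb-anti-GST Ab 2 nM. TR-FRET ratio 520/495 nm. Norm: DMSO = 0%, T3 = 100%.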

THRB (gene 7068) = THRB (gene 7068) (UniProt P10828); assay: TOX21_TRB_BLA_Antagonist_Followup_ratio: Tox21 Thyroid Hormone Receptor beta Antagonism Beta-lactamase (BLA) Follow-Up Assay, Ratio (AID 2283958)
Chain of THRB (gene 7068) (P10828 whole entry, looked up): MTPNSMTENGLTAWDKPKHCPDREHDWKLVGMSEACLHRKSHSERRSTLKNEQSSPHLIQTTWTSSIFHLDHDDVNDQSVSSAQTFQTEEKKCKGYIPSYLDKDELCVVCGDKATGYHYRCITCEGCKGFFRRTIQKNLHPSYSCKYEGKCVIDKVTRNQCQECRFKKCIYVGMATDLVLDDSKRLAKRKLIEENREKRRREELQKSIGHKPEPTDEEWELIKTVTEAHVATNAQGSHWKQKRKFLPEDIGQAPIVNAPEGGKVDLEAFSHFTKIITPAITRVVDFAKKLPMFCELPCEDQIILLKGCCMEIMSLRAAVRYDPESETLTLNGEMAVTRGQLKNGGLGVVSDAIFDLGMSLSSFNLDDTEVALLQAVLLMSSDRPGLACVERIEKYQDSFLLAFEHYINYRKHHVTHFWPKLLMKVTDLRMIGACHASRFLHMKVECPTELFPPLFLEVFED
Summary of the method: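 Cells were plated and allowed to attach for 5 h, then dosed with compounds in DMSO at 11 concentrations for 18 h at 37C. Beta-lactamase reporter activity was measured via CCF4-AM FRET as the 460:530 nm ratio.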

[9] = TOX21_TRB_BLA_Antagonist_Followup_viability: Viability Assessment in the Tox21 Thyroid Hormone Receptor beta Antagonism Beta-lactamase (BLA) Follow-Up Assay (AID 2283961)
Summary of the method: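 HEK293T cells with GAL4-human TRβ LBD and UAS-bla reporter, 3,000 cells/well in 2% charcoal-stripped FBS medium; 11-point concentrations in triplicate, 18 h at 37C. Viability from ATP by CellTiter-Glo luminescence, 30 min RT, same plates.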

[10] = biological target: Retinoic acid receptor RXR-alpha (Homo sapiens) (UniProt P19793); assay: TOX21_TR_RXR_BLA_Antagonist_Followup_ratio: Tox21 Thyroid Hormone Receptor beta Retinoid X Receptor alpha (RXRa) Antagonism Beta-lactamase (BLA) Follow-Up Assay, Ratio (AID 2283972)
Chain of Retinoic acid receptor RXR-alpha (Homo sapiens) (P19793 whole entry, looked up): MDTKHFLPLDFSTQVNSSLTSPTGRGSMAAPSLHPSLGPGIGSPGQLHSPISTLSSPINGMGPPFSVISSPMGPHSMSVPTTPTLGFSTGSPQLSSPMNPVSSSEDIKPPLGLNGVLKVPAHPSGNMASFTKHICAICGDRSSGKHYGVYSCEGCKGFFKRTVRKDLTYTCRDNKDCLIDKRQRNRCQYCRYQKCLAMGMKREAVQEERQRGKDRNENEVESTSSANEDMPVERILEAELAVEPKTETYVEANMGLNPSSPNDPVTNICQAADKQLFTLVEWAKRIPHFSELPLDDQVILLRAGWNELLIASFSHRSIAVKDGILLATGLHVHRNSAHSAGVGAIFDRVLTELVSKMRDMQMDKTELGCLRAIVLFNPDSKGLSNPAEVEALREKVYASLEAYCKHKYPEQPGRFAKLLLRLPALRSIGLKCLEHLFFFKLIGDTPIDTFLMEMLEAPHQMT
Summary of the method: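 RXRa-UAS-bla HEK293T cells, 2,500/well in phenol red-free DMEM with 2% charcoal-stripped FBS, 5 h attachment, then compounds (11 concentrations, triplicate) for 16 h at 37C; FRET-B/GCCF4-AM substrate 2 h RT; 460:530 nm ratio, loss of signal vs DMSO.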

[11] = TOX21_TR_RXR_BLA_Antagonist_Followup_viability: Viability Assessment in the Tox21 Thyroid Hormone Receptor beta Retinoid X Receptor alpha (RXRa) Antagonism Beta-lactamase (BLA) Follow-Up Assay (AID 2283979)
Summary of the method: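 Follow-up compounds (11 concentrations, triplicate) were incubated 16 h at 37C/5% CO2 with HEK293T RXRa-bla cells seeded at 2,500/well in charcoal-stripped-serum medium. ATP content by CellTiter-Glo luminescence gave viability; curves fitted in both directions against DMSO.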

Measured: AC50

CCOC(=O)CC#N
inactive: [1] | [2] | [3] | [4] | [5] | [6] | [7]

Cc1cccc2c1cc1ccc3cccc4ccc2c1c34
active: [1] 801 nM | [3] 2.77 µM | [5] 2.33 µM | [7] 440 nM
inactive: [2] | [4]

CO[C@H](C(=O)[C@@H](O)[C@@H](C)O)C1Cc2cc3cc(O[C@H]4C[C@@H](O[C@H]5C[C@@H](O)[C@H](O)[C@@H](C)O5)[C@@H](O)[C@@H](C)O4)c(C)c(O)c3c(O)c2C(=O)[C@H]1O[C@H]1C[C@@H](O[C@H]2C[C@@H](O[C@H]3C[C@](C)(O)[C@H](O)[C@@H](C)O3)[C@H](O)[C@@H](C)O2)[C@H](O)[C@@H](C)O1 (some centres undefined)
inactive: [2] | [4] | [6] | THRA (gene 7067) | [9]
active: [1] 23.8 nM and 43.4 nM | [3] 24.2 nM and 37.6 nM | [5] 36 nM and 39.5 nM | [7] 45.6 nM and 49.7 nM | [8] 745 nM | THRB (gene 7068) 4010 nM | [10] 1360 nM | [11] 1350 nM

Cc1cccc(C)c1Nc1ncccc1C(=O)O
inactive: [2] | [3] | [4] | [5] | [7]
active: [1] 43800 nM

COc1ccccc1C=CC=O
inactive: [1] | [2] | [3] | [4] | [5] | [7]

NC(Cc1ccc(F)cc1)C(=O)O (centres undefined)
inactive: [1] | [2] | [3] | [4] | [5] | [7]
